Assay outcomes: PubChem BioAssay, National Center for Advancing Translational Sciences (NCATS)
LASV entry inh – blocks Lassa virus binding to or entry into cells | 300,000 tested, 1.2% active | Lassa virus pseudotype entry inhibition, cell reporter | Potency, µM (titrated, usually from 37.9 µM), for inactives: at the highest dose activity change, negative = inhibition, actives largely listed as inhibitors; calls by dose curve; tested in HEK293 cells; also: potency is read from the fitted curve at half-maximal effect; nearly all actives have a fitted effect of over 50% in size
HCMV antiviral – blocks human cytomegalovirus replication; activity change, negative = inhibition, % at 57.5 µM; HFF cells, HCMV-luciferase reporter, 72 h; hits give low values; AID 1259415; 410,000 tested, 4.5% active; in the data active = activity change below about -60%; inconclusive = no clear call, values can overlap the other calls; inactive = above about -39%
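Cell-based, HFFs, 1000 cells/well, 16 h 37C; cpds in DMSO + HCMV-luc, MOI 1 PFU/cell; 72 h 37C; OneGlo luminescence after 5 min RT; norm. to buffer vs Salinomycin 10uM.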
FMDV antiviral – antivirals against foot and mouth disease virus; FMDV antiviral cell-based qHTS; Potency, µM (titrated, usually from 57.9 µM), inactives show top-dose activity change, negative = inhibition, most hits filed as inhibitors; 410,000 tested, 1.2% active; AID 1159524; calls by dose curve; tested in HEK293T cells; also: read-out not given here; potency is read from the fitted curve at half-maximal effect; nearly all actives have a fitted effect of over 45% in size
MARV entry inh – blocks Marburg virus binding to or entry into cells; 300,000 tested, 1.8% active; AID 540276; Potency, µM (titrated, usually from 37.8 µM), for inactives: at the highest dose activity change, negative = inhibition, hits mostly inhibitors; Marburg virus pseudotyped entry inhibition, cell reporter; calls by dose curve; tested in HEK293 cells; also: potency is read from the fitted curve at half-maximal effect
Numbers without * were called inactive; u = inconclusive; x = not tested or not shown; + = active, no number; [ ] = another dose, or the depositor's remark. Sampled rows, rich in hits. Any-hit rate of the full collection: about 6.2%. % is scaled to controls: 0 for no effect and ±100 for the full control effect.

SMILES	LASV entry inh	HCMV antiviral	FMDV antiviral	MARV entry inh
CN1CCCN(C(c2ccccc2)c2ccc(Cl)cc2)CC1 (stereo not given)	13µM*	u	-26%	u
COc1ccc2cc(/C=N/O)c(Cl)nc2c1	u	52	24%	17%
COc1cccc(CN(C)C(=O)c2cnn(-c3ncc4c(n3)-c3ccccc3CCC4)c2C)c1	x	x	-29%	x
CCOC(=O)c1c(C)[nH]c(C)c1S(=O)(=O)N1CCCC(C(=O)N2CCN(c3cccc(Cl)c3)CC2)C1 (stereo not given)	u	-73*	-29%	x
COc1ccc(Nc2cc3[nH]c(-c4cccc(C(F)(F)F)c4)cc3cn2)cc1	x	-26	x	x
Cc1ccc(C)c(NC(=O)CSc2n[nH]c(-c3ccccn3)n2)c1	u	u	19%	u
COc1ccc(CN2C[C@H](Sc3nc4ccccc4[nH]3)C[C@H]2C(=O)N(C)C)c2ccccc12	x	x	1%	x
N#C/C(=C\c1c(Oc2ccc(Cl)cc2)nc2ccccn2c1=O)C(=O)NC1CCS(=O)(=O)C1 (stereo not given)	3.5µM*	23	20µM*	u
COc1ccc(NC(=O)CC2C(=O)N(c3cccc(OC)c3)C(=O)N2CCc2cccs2)cc1 (stereo not given)	u	-5	1%	1%[46.1 µM]
CC1=NOC(=O)/C1=C\c1ccc(-c2cc(Cl)ccc2Cl)o1	22%	-104*	10µM*	9%
O=C(CSCc1cnn(-c2ccccc2)c1-n1cccc1)NCc1ccccc1F	-20%[46.1 µM]	-76*	-15%	0%[46.1 µM]
O=Cc1c[nH]c2ccc(NC(=O)OCc3ccccc3)cc12	u	-27	3%	13µM*
CCOc1ccccc1NC(=O)C1CCN(S(=O)(=O)c2c(C)noc2/C=C/c2ccco2)CC1	u	-38	-16%	3%[46.1 µM]
Cc1cc(C)c2sc(N(CCN(C)C)C(=O)c3ccc4ccccc4c3)nc2c1	x	+	-30%	x
COc1ccc(C2=NN(C(=O)COC(=O)c3ccc(S(C)(=O)=O)c([N+](=O)[O-])c3)C(c3ccco3)C2)cc1 (stereo not given)	u	42	25µM*	u
CC#CC#Cc1cccc(=O)o1	x	-89*	-26%	x
COc1ccc(NC(=O)C2CCN(c3cc(C)nc4c(-c5ccc(Cl)cc5)c(C)nn34)CC2)cc1	14%[46.1 µM]	2	10%	10%[46.1 µM]
Nc1nccc(C#Cc2cncnc2Nc2ccc(OCc3cccc(F)c3)c(Cl)c2)n1	18µM*	x	x	x
CC(=O)NCCNc1ncnc2ccc(-c3ccc4c(c3)OCO4)cc12	x	x	14%	x
O=c1c(O)c(-c2ccccc2)oc2ccc3occc3c12	x	x	9%	x
FC(F)(F)c1cccc(NC(=S)NCc2ccccc2)c1	u	-73*	1%	0%
Cc1cc(N2CCOCC2)ccc1/C=C\[N+](=O)[O-]	21µM*	-98*	u	u
CN(C(=O)CSc1nnc(-c2ccccc2)c(-c2ccccc2)n1)C1CCS(=O)(=O)C1 (stereo not given)	-4%	-29	-21%	16%
Cc1oc(-c2ccc3c(c2)OCCO3)cc1C(=O)NCC(=O)O	u	-13	28µM*	u
Cc1nc2cc(NC(=O)[C@@H]3C[C@@H](Sc4ccccn4)CN3Cc3cccc(Cl)c3)ccc2s1	x	x	5%	x
SMILES	LASV entry inh	HCMV antiviral	FMDV antiviral	MARV entry inh
CC(C)(C)c1ccc(C2NC(=O)c3n[nH]c(-c4cccs4)c32)cc1 (stereo not given)	-25%[46.1 µM]	-91*	-15%	u
O=C(CCN1C(=O)/C(=C\c2ccccc2Cl)SC1=S)Nc1cccnc1	15%	-15	u	18%
Cc1cccc(C=NNc2cc(C)c3cccc(C)c3n2)n1	x	34	x	x
O=C(Nc1cccc2[nH]ncc12)c1ccc(F)cc1	4%	-76*	62%	u
CC1CCC(NC(=O)c2nn(C)c3c2CS(=O)(=O)c2ccccc2-3)CC1 (stereo not given)	x	-36	-7%	x
CCN(CC)CCN(C(=O)c1ccc(CN2CCCCC2)o1)C(C(=O)NC1CCCCC1)c1ccc(F)cc1 (stereo not given)	0%[46.1 µM]	-26	5%	5µM*
C=C1C(=O)OC2C1C(OC(=O)C(C)=CC)CC(=C)C1C(O)C3OC3(C)C21O (stereo not given)	-15%[46.1 µM]	u	28µM*	-23%
CCOC(=O)N1C(=O)C[C@](Sc2ccc(OC)cc2)(c2nc(C)no2)[C@H]1c1ccc(OC)cc1	x	-22	x	x
Cc1ncc2c(c1CNC(=O)c1ccccc1F)CCN(C(=O)c1csc(-c3cccs3)n1)C2	x	x	-8%	x
COC(=O)[C@@H]1CCCN1Cc1ccc2c(c1)CN(Cc1cccn1-c1ccccn1)CCO2	x	x	-10%	x
COc1ccc(NS(=O)(=O)c2cccc(NC(=O)CCC(=O)c3cccs3)c2)cc1	10%	-34	43%	1%
COc1cc2c(cc1[N+](=O)[O-])-c1ccc([N+](=O)[O-])cc1C2=NO	x	-94*	-22%	x
Cc1cc(C(=O)Nc2ccccc2-c2nc(CNC(=O)C3(C)CCCCC3)c(C)o2)c(C)o1	x	x	1%	x
O=C(/C=C/c1ccccc1Cl)Nc1cccc(O)c1	x	28	-13%	x
COc1ccc(NC(=O)CN2C(=O)/C(=C3\SC(=S)N(C4CCS(=O)(=O)C4)C3=O)c3ccccc32)cc1 (stereo not given)	-22%[46.1 µM]	-4	u	u
Cc1ccc(C(=O)NNC(=O)CSc2n[nH]c(-c3cccnc3)n2)cc1	2%	-104*	-10%	4%[46.1 µM]
Cc1cccc(-n2ncc3c2CCCC3NC(=O)CN2CCOC2=O)c1C (stereo not given)	x	-4	-25%	x
N#Cc1ccc(CN2CCC3(CC2)CCN(C(=O)c2csnn2)CC3)cc1	x	x	-13%	x
COCCCNC(=O)c1cn(Cc2c(F)cccc2Cl)nn1	13%	-90*	4%	-6%[46.1 µM]
Cc1ccc(C(=O)N/C(=C\c2ccc(-c3ccc(Cl)cc3)o2)C(=O)NCCCN(C)C)cc1	u	-72*	-22%	6.3µM*
COc1ccc(Nc2cc(C(=O)NCCCN(C)Cc3ccccc3)c3ccccc3n2)cc1OC	2%[46.1 µM]	-100*	-16%	x
Cc1ccc(C(=O)Nc2ncc(Cc3ccccc3)s2)o1	u	-8	-10%	5.2µM*
O=C(O)c1cc(N2N=C(C(F)(F)F)/C(=C/C=C/c3ccco3)C2=O)ccc1Cl	-11%	-90*	28µM*	u
Cc1ccc(CNC(=O)c2cnn3c(C)c(Cc4c(F)cccc4Cl)c(C)nc23)cc1	-32%[46.1 µM]	-3	u	x
CN(CC(O)COc1ccccc1F)C1CCCCC1 (stereo not given)	5%[46.1 µM]	11	-3%	u
CC(=O)N1c2c(cc(Br)cc2S(=O)(=O)N2CCN(c3ccccc3F)CC2)CC1C (stereo not given)	x	-67*	u	u
OC[C@@H]1CN(Cc2ccco2)C[C@H](n2cnc3c(N4CCN(c5ccccc5)CC4)ncnc32)O1	x	-24	u	x
c1ccc(C2=NNC(=NCc3ccc4c(c3)OCO4)SC2)cc1	-3%	-32	15%	5%
Cc1cccc(-n2ncc3c(N4CCCCCC4)ncnc32)c1	-5%[46.1 µM]	-61*	16µM*	x
CN(C)C(=C(C#N)C#N)N1CCN(c2ccc(Cl)cc2)CC1	1%	u	-9%	0%[46.1 µM]
